Experimental data reported in the supplement of paper PMC3334620.
Over roughly 33,000 sequences, “E-score (-0.5 to 0.5)” has its median near -0.035; the highest 2% begin near 0.34. The full list was thinned out, with the highest values kept by preference.

Target: T1, Mot3 (UniProt P54785)
T1 sequence: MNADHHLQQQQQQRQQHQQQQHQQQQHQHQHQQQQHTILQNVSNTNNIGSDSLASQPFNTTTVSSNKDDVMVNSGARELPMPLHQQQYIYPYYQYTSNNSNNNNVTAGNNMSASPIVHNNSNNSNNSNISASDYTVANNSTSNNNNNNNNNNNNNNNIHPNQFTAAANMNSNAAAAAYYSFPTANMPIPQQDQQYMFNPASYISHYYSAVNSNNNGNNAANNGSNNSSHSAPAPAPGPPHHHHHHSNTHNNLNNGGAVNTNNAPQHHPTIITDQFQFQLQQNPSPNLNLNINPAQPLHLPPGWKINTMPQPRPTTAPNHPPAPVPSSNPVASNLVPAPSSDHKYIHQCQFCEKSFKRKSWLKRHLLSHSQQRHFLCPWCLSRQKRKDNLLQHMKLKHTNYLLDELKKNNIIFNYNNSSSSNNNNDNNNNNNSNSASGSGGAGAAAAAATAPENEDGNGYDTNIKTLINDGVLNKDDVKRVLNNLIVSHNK
Test: PBM E-score (8-mer binding enrichment) (E-score (-0.5 to 0.5)); higher = stronger / more preferred TF binding
Details: protein concentration: 200 nM; construct: GST-full length
Experimental: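 Universal 'all 10-mer' protein binding microarrays (Agilent AMADID 015681) probed with GST-tagged S. cerevisiae TFs (full-length or DBD) made by in vitro transcription/translation (PURExpress), about 100-200 nM. Bound TF was detected with fluorescent anti-GST. Each ungapped 8-mer (which stands for itself and its reverse complement) is scored by the PBM enrichment score (E-score), a modified Wilcoxon-Mann-Whitney statistic from -0.5 to +0.5, computed with the Universal PBM Analysis Suite. Scale: above 0.35 generally sequence-specific binding.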

Row | Sequence | PBM E-score
1 | CATTTCGG | -0.063
2 | GCCTGTAC | 0.338
3 | CAACTACC | -0.02
4 | CACAATCG | 0.018
5 | CGTAGGCA | 0.487
6 | CATTTGGG | -0.173
7 | ACAAATCT | 0.103
8 | GTAGGATA | 0.185
9 | AGGCAATA | 0.472
10 | TGCAGTAA | 0.0245
11 | AGAGGCAT | -0.0714
12 | GGTATGTA | 0.343
13 | CGTGTCAA | 0.342
14 | GCGTTCTA | -0.106
15 | GCAAAAAA | 0.203
16 | CGCCTGCA | 0.23
17 | CCCAGGAG | -0.207
18 | AGCCAAAT | -0.0958
19 | AGTCCCAT | -0.115
20 | ACGGTACG | -0.0434
21 | CCTCTGAC | -0.145
22 | GGCGTGCA | -0.243
23 | CTCGCCAA | -0.0783

Row | Sequence | PBM E-score
24 | CTTACAGC | 0.00061
25 | GAGCCTGA | 0.26
26 | AAGGAATT | -0.0259
27 | CTTTTTAC | 0.21
28 | TACATACA | 0.355
29 | GAGGAACA | 0.176
30 | CAAGCAGC | -0.0458
31 | GCTCGGAC | -0.172
32 | AAGGCAAG | 0.485
33 | ATAACCCC | -0.207
34 | ACTATGTG | 0.0709
35 | GCCATGTA | 0.383
36 | AGGAAATG | 0.262
37 | ATGGCGAC | -0.254
38 | CAACACGA | 0.363
39 | AGCTGATC | -0.17
40 | ATTCCTGA | 0.136
41 | AAGCACCT | 0.0273
42 | GGAAACGA | 0.0799
43 | ATCGGCGG | -0.342
44 | CAGGTCGC | -0.225
45 | CGCTCCTC | -0.269
46 | ATACAGAT | 0.0248

Row | Sequence | PBM E-score
47 | ATGAACGG | 0.0117
48 | ACGCCGGC | -0.185
49 | CCTATGCC | -0.0577
50 | AGGGCATC | -0.163
51 | ATAACATC | 0.21
52 | CTAAAGGA | 0.148
53 | ATTAGGCG | -0.0797
54 | TGTCTCAA | -0.078
55 | GAGTAATA | 0.147
56 | CACGTGAA | 0.183
57 | CGTACACG | 0.226
58 | GCAGACAC | -0.00428
59 | CTTGCCCC | -0.209
60 | ATGCCTGG | 0.127
61 | AAGGCACA | 0.492
62 | AGTGAGCC | -0.0781
63 | ACTGTAAG | 0.0605
64 | CGCCTTAA | 0.323
65 | ACCTCAGC | -0.124
66 | ATCTTAAG | -0.14
67 | GTCAGAGA | -0.242
68 | CTCTGTAA | 0.133
69 | CGGGCAAA | 0.0704

Row | Sequence | PBM E-score
70 | ACTTGCCT | 0.479
71 | GCATTCAC | 0.0735
72 | GTGTAGAA | 0.364
73 | CCATCTAG | -0.0951
74 | GAACATAA | 0.0111
75 | ACCCGACA | -0.0489
76 | TACATAGA | 0.357
77 | AGTGTTAA | 0.264
78 | AAGTGTAG | 0.158
79 | ACTGCGCA | -0.17
80 | ATTGTGTC | 0.139
81 | CGACTCAG | -0.219
82 | AGGAAAAG | 0.305
83 | CTCCGAAC | -0.132
84 | GTACCTAA | 0.374
85 | ACCTAGCA | 0.0477
86 | AGGCAACT | 0.484
87 | CGAATGAC | 0.186
88 | GGGTAGTA | -0.109
89 | CGCTCATA | -0.225
